Compounds without any hit were thinned out: in the full panel of roughly 79,000, 15% have a hit. Rule as the data show it: active = growth inhibition above about 70%; inactive = the rest.
Columns and labels:
[1] = NCI Yeast Anticancer Drug Screen. Data for the rad50 strain (AID 155);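 also: 0% = growth of vehicle-only cultures of the same strain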; details: S. cerevisiae rad50 strain growth inhibition; at 50.0 µM; stronger effect = higher value
Summary of the method: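 Relative growth inhibition (compound vs vehicle) was measured in yeast with a defined repair-gene alteration.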

[2] = NCI Yeast Anticancer Drug Screen. Data for the mec2-1 strain (AID 157); details: S. cerevisiae mec2-1 strain, at 50.0 µM, stronger effect = higher value
Summary of the method: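 Mutant yeast (mec2-1) grown with compound; growth inhibition relative to vehicle control reported.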

[3] = NCI Yeast Anticancer Drug Screen. Data for the sgs1 mgt1 strain (AID 161);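 also: 0% = growth of cultures given vehicle only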; details: S. cerevisiae sgs1 mgt1 strain, at 50.0 µM, stronger effect = higher value
Summary of the method: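 Yeast cells carrying a defined DNA-repair defect were exposed to test compounds. Growth inhibition was measured relative to vehicle-treated controls.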

[4] = NCI Yeast Anticancer Drug Screen. Data for the cln2 rad14 strain (AID 165);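 also: 0% = growth equal to vehicle treated cultures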; details: S. cerevisiae cln2 rad14 strain, at 50.0 µM, stronger effect = higher value
Summary of the method: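 Readout is yeast growth inhibition versus vehicle-treated controls, using a strain with cln2 and rad14 alterations exposed to compound.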

[5] = NCI Yeast Anticancer Drug Screen. Data for the bub3 strain (AID 167); details: S. cerevisiae bub3 mutant strain, at 50.0 µM, stronger effect = higher value
Summary of the method: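 Screening used yeast with an engineered genetic alteration affecting cell cycle control. Compound-exposed cultures were compared with vehicle cultures, and reduced growth was taken as inhibition.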

[6] = NCI Yeast Anticancer Drug Screen. Data for the mlh1 rad18 strain (AID 175); details: S. cerevisiae mlh1 rad18 strain growth inhibition; at 50.0 µM; stronger effect = higher value
Summary of the method: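 Genetically defined yeast (DNA repair-deficient) exposed to compounds; growth inhibition determined relative to vehicle.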

Measured: growth inhibition

O=C1c2cccc([N+](=O)[O-])c2C(=O)N1c1ncn[nH]1
inactive: [1] -5.9% | [2] -2.15% | [3] -21.9% | [4] -6.8% | [5] -43.4% | [6] 0.15%

Cc1cc([N+](=O)[O-])ccn1
inactive: [1] -15.2% | [2] 1.1% | [3] -18.1% | [4] -4.5% | [5] -6.15% | [6] -9.9%

CCCCCCC(=O)CC(SCCS)c1ccc(Cl)c(Cl)c1 (stereo unspecified)
inactive: [1] 4.65% | [2] 16.2% | [3] -4.3% | [4] 5.8% | [5] -1.4% | [6] 6.3%

CN/N=C(\C(=O)Nc1ccc([N+](=O)[O-])cc1[N+](=O)[O-])C1NC(=O)NC1=O (stereo unspecified)
inactive: [1] 23.8% | [2] 20.1% | [3] 1.95% | [4] 5.05% | [5] 15.9% | [6] -10.9%

CC(=O)n1[nH]c(=O)n(-c2ccc(Cl)cc2)c1=O
inactive: [1] -36.5% | [2] -37.2% | [3] -30.1% | [4] 2.1% | [5] -22.2% | [6] -73%

N#CCCN(C1=NN(C(=O)CC(=O)Nc2ccc(Cl)cc2)C(c2ccccc2)C1)c1ccc(Cl)cc1 (stereo unspecified)
inactive: [1] 14.3% | [2] -13.7% | [3] -17.6% | [4] 10.7% | [5] -5.55% | [6] -8.35%

COc1ccc2c(c1)SC1=NNC(=O)CN12
inactive: [1] -21.6% | [2] -27.6% | [3] -9.45% | [4] -39.1% | [5] -12.2% | [6] -22.9%

CC(C#N)c1cn(S(=O)(=O)c2ccccc2)c2ccccc12 (stereo unspecified)
inactive: [1] 30.6% | [2] 3.4% | [3] -5.4% | [4] 9.75% | [5] 52.7% | [6] 37%

CCOC(C)=N
inactive: [1] 3.1% | [2] -29.4% | [3] 7.3% | [4] -6.85% | [5] -9.7% | [6] 3.35%

CC(C)CC(O)CC(C)C
inactive: [1] 1.25% | [2] -25.1% | [3] -0.75% | [4] 28.4% | [5] -15.3% | [6] 19.8%

CN(C)CCC(=O)c1cccnc1
inactive: [1] 9.9% | [2] -17.1% | [3] -3.35% | [4] -4.8% | [5] 5.65% | [6] -1.2%

O=C(c1ccccc1)C1(Cl)CCCCC1
inactive: [1] -9.95% | [2] -12.6% | [3] -10.8% | [4] -8.45% | [5] -5.15% | [6] 15.6%

O=C1CSC(=S)N1
inactive: [1] -8.05% | [2] -7.9% | [3] 13.3% | [4] 10.8% | [5] -7.15% | [6] 20.9%

O=S(=O)(Oc1ccc(Cl)cc1)c1ccc(Br)cc1
inactive: [1] 10.7% | [2] 32.7% | [3] 47.1% | [4] 8.8% | [5] 39.4% | [6] 25.3%

Cc1cc(C)cc(C(C)C)c1
inactive: [1] -15.4% | [2] -4.35% | [3] -22.9% | [4] 5.95% | [5] -11.6% | [6] -6.95%

Clc1cc(Cl)c(SSc2cc(Cl)c(Cl)cc2Cl)cc1Cl
inactive: [1] -11.6% | [2] 1.15% | [3] -18.1% | [4] -71.5% | [5] 0.75% | [6] -22.6%

FC1(F)C(F)(F)C(F)(F)C2(F)C(F)(F)C(F)(F)C(F)(F)C(F)(F)C2(F)C1(F)F (stereo unspecified)
inactive: [1] -25.2% | [2] -21.2% | [3] -17.7% | [4] 7.25% | [5] -0.8% | [6] -8.5%

C=CCN1C(=O)c2ccccc2C1=O
inactive: [1] 24.3% | [2] -3.2% | [3] 11.6% | [4] 6.85% | [5] 22.6% | [6] 21.6%

COc1ccc(C(=O)c2cc(S(=O)(=O)O)c(OC)cc2O)c(O)c1
inactive: [1] -32.8% | [2] -35.4% | [3] -31.2% | [4] -1.6% | [5] -13.4% | [6] -21.9%

CCOC(=O)N1CCN(C(=O)OCC)C(C)C1 (stereo unspecified)
inactive: [1] 4.45% | [2] -0.7% | [3] -8.8% | [4] -20.1% | [5] 6.35% | [6] -8.6%

Cc1ccc(NC(=O)CCc2cc(C(C)(C)C)nc(=S)[nH]2)cc1C
inactive: [1] -36.6% | [2] -27.5% | [3] -46.5% | [4] -30.6% | [5] -35.8% | [6] -34%

CCCCCCC#CC(=O)OC
inactive: [1] -3.05% | [2] -21.6% | [3] 1.5% | [4] 15.4% | [5] -11.6% | [6] 24.4%

CC(=O)C(C)(C)CCC(C)(C)C(C)=O
inactive: [1] 2.95% | [2] -12.6% | [3] -4% | [4] 13.1% | [5] 8.4% | [6] -20.6%

CCCOC(=O)c1cc(O)ccc1O
inactive: [1] 1.15% | [2] -0.45% | [3] 14.9% | [4] -17.6% | [5] -2.55% | [6] -1.7%

CCOc1nc(N)nc(C)c1N=Nc1ccc(O)cc1
inactive: [1] -5.7% | [2] 6.2% | [3] 0.85% | [4] -43% | [5] -2.4% | [6] -0.4%

COCn1cnc2c(F)ncnc21
inactive: [1] 3.85% | [2] -1.4% | [3] -5.1% | [4] -29.1% | [5] -11.2% | [6] -3.1%

Cc1ccc2c(C)cc(=O)n(C)c2c1
inactive: [1] 4.7% | [2] 11.2% | [3] 9.6% | [4] 4.9% | [5] -0.25% | [6] 15.1%

CCCCCCC/C=N/Nc1ccc([N+](=O)[O-])cc1[N+](=O)[O-]
inactive: [1] -3.3% | [2] -16.1% | [3] -5.55% | [4] -23.9% | [5] 1.4% | [6] 12.9%

CC(C)=CC(Cc1ccccc1)S(=O)(=O)c1nc2ccccc2s1 (stereo unspecified)
inactive: [1] 8.8% | [2] 33.4% | [3] 12.1% | [4] 9.4% | [5] 31.2% | [6] -16.9%

COC(=O)/C=C(\C(=O)OC)C1=C(N2CCCC2)CC(C)(C)CC1=O
inactive: [1] -7.8% | [2] -14.9% | [3] -14.1% | [4] -14.3% | [5] -14.3% | [6] -1.1%

NC(=O)N/N=C/c1ccccc1O
inactive: [1] 28.8% | [2] 11.2% | [3] 15% | [4] 5.95% | [5] -1.2% | [6] 6.75%

O=c1ccn2c(n1)OC1CC2OC1COC(c1ccccc1)(c1ccccc1)c1ccccc1 (stereo unspecified)
inactive: [1] -8.8% | [2] 4.15% | [3] 12.2% | [4] -17.4% | [5] 3.6% | [6] 10.3%

NC(=O)c1ccccc1NC(=O)C(=O)Cc1nc2ccccc2[nH]c1=O
inactive: [1] -2.55% | [2] -1.55% | [3] 11.7% | [4] 12.7% | [5] 1.25% | [6] 6.15%

COC(=O)C1CSCN1 (stereo unspecified)
inactive: [1] -23.9% | [2] -4.3% | [3] -26.9% | [4] -61.4% | [5] -3.5% | [6] -12.8%

CCOP(=O)(OCC)/C(C#N)=C/c1c(C)[nH]c2ccccc12
inactive: [1] 0.5% | [2] -10.8% | [3] 18.6% | [4] 13.4% | [5] -7.45% | [6] 25.7%

CN(C)c1ncnc2c1cnn2-c1ccccc1
inactive: [1] -4.45% | [2] -4.35% | [3] 0.2% | [4] -40.8% | [5] -0.25% | [6] -3.15%

From PubChem BioAssay (NCI)
